Active and inactive are the calls of the source. Rule for the calls: active = hit-call score of the fitted dose curve at least 0.9, where 1 is the maximum; inactive = score below 0.9.

Read-out in the assay: Monokine induced gamma interferon (MIG), CXCL9 (gene 4283)
The assay is described as follows: BSK_SAg_MIG: BioMAP Diversity Plus: SAg Assay for Monokine induced gamma interferon (MIG) Biomarker Activity (AID 2283092). Conditions: primary human HUVEC with PBMC; actives raise or lower the signal. As to the method:
BSK_SAg is a cell-based, multiplexed-readout assay that uses umbilical vein endothelium and peripheral blood mononuclear cells, a human vascular primary cell co-culture, with measurements taken at 24 hours after chemical dosing in a 96-well plate.BSK_SAg_MIG is an assay component measured in the BSK_SAg assay. It measures MIG antibody related to regulation of gene expression using ELISA technology.Data from the assay component BSK_SAg_MIG was analyzed into 1 assay endpoint. This assay endpoint, BSK_SAg_MIG, was analyzed with bidirectional fitting relative to DMSO as the negative control and baseline of activity. Using a type of binding reporter, gain or loss-of-signal activity can be used to understand changes in the signaling as they relate to the gene CXCL9. Furthermore, this assay endpoint can be referred to as a primary readout, because this assay has produced multiple assay endpoints where this one serves a signaling function. To generalize the intended target to other relatable targets, this assay endpoint is annotated to the cytokine intended target family, where the subfamily is chemotactic factor.
The levels of cell surface (or secreted, indicated by the prefix "s") biomarker endpoints were measured by ELISA. Overt cytotoxicity to cells in confluent adherent cultures (all systems other than the BT system) was assessed by measuring total protein levels using sulforhodamine B (SRB) staining in parallel cultures at the time of biomarker measurements, indicated as SRB endpoints. For proliferation assays for adherent cell types, individual cell types are cultured at sub-confluence and relative cell numbers quantified by SRB staining at time points optimized for each system (48 h: 3C and CASM3C systems; 72 h: BT and HDF3CGF systems; 96 h: SAg system). SRB was performed by staining cells with 0.1% SRB after fixation with 10% TCA and reading wells at 560 nm.Viability and proliferation of PBMC (T cells) was quantified by Alamar Blue reduction for the SAg and BT systems. For PBMC viability (referred to as PBMC Cytotoxicity within the assay endpoint names), cells were plated (75,000/well in a 96-well plate) and then chemical samples added for 1 h before addition of activators, SEB and TSST-1 (20 ng/mL final concentration each). Cells were incubated for 90 h. Then, Alamar Blue (20 uL/well) (Invitrogen, Cat DAL1100) was added for 6 h, and the plates were read with a fluorescence microplate reader at 546/580 nm (excitation/emission). For PBMC proliferation, cells were plated and activated as above but incubated for only 16 h prior to addition of Alamar Blue. Plates were read after 6 h.
With `CCCC(=O)OCC`, the result was inactive.

Turning to `CCOC(=O)c1ccc(C2CCC(NC[C@H](O)COc3ccc(O)c(NS(C)(=O)=O)c3)CC2)cc1` (stereo not given in full), the outcome was inactive.

For the molecule `Cc1ccc(S(=O)(=O)O)cc1C`, the outcome was inactive.

Consider `CCOC(=O)COc1ccc2c(c1)CC(NCC(O)c1cccc(Cl)c1)CC2` (stereo not given), for which the outcome was inactive.

`CC(=O)OCCC(C)C`: the outcome was inactive.

The AC50 is the midpoint of the concentration-response curve, whichever way the signal moves. Consider `Cc1[nH]cnc1C[C@H]1CCc2c(C)c3ccccc3n2C1=O`, for which the AC50 was 31.9 µM (active).

For the molecule `CC[C@H](C)C(=O)O[C@H]1C[C@@H](C)C=C2C=C[C@H](C)[C@H](CC[C@@H]3C[C@@H](O)CC(=O)O3)[C@H]21`, the outcome was inactive.

Regarding `Cc1ccc(O)cc1`, the result was inactive.

On to `CN(C)c1ccc(Cc2ccc(N(C)C)cc2)cc1`, for which the outcome was inactive.

For the molecule `Cn1c(=O)cc(Oc2ccc(F)cc2F)c2cnc(NCC(C)(C)O)nc21`, the result was inactive.

As to `O=C(O)c1cc(N=Nc2ccc(S(=O)(=O)Nc3ccccn3)cc2)ccc1O`, the outcome was inactive.

As to `CC(C)=CCCC(C)=CC=O`, the result was inactive.

For the molecule `COCCOCCOCCOC`, the outcome was inactive.

As for `CCCCCCCCCCCCc1ccccc1`, the outcome was inactive.

With `Oc1ccc2c(c1)-c1ccccc1C2`, the outcome was inactive.

For the molecule `O=C1OC(=O)C2C3C=CC(C3)C12` (stereo not given), the outcome was inactive.

With `CCOc1cccc(-n2cc(C(=O)N3CCN(c4cc(C(=O)O)c5ccccc5c4)CC3)nc2-c2ccc(C)cc2)c1`, the AC50 is 35.4 µM (active).

Take `CC(C)=CCC/C(C)=C/CO`: the outcome was inactive.

As for `O=c1n(CC2CO2)c(=O)n(CC2CO2)c(=O)n1CC1CO1` (stereo not given), the outcome was inactive.

For `O=C(O)CC(O)C(=O)O` (stereo not given), the result was inactive.

On to `CC(C)=CCCC(C)CCO` (stereo not given), for which the result was inactive.

Take `CC(C)=CCC/C(C)=C\CO`: the outcome was inactive.

For the molecule `On1ccccc1=S`, the AC50 was 19.8 µM (active).

For the molecule `CCCN(C1CCN(C(=O)C2CCNCC2)CC1)[C@@H]1CCc2ccc(OC)cc2C1`, the result was inactive.

Take `COc1ccc(-n2nc(C(F)F)cc2-c2ccc(S(C)=O)cc2)cc1` (stereo not given): the result was inactive.

For the molecule `CNCc1ccc(NC(=O)c2c[nH]c3c2C(=O)CCC3)cc1`, the outcome was inactive.

In the case of `CC(C)CC(C)(O)C#CC(C)(O)CC(C)C` (stereo not given), the outcome was inactive.

With `Cc1ccc(C)c(O)c1`, the result was inactive.

For the molecule `CCCCCCCCO`, the outcome was inactive.

For the molecule `CC(C)CCCCCCOC(=O)c1ccc(C(=O)OCCCCCCC(C)C)c(C(=O)OCCCCCCC(C)C)c1`, the result was inactive.

Consider `O=C1CCC(N2C(=O)c3ccccc3C2=O)C(=O)N1` (stereo not given), for which the outcome was inactive.

For `O=C(CCCCCCCCc1cccnc1)N1CCC(C=C(c2ccccc2)c2ccccc2)CC1`, the AC50 was 8.63 µM (active).

`CCCCC(CC)COC(=O)CCCCCCCCC(=O)OCC(CC)CCCC` (stereo not given): the result was inactive.

As to `CC(C)c1cccc(C(C)C)c1N1C(=O)c2ccc(O)cc2C1=O`, the AC50 is 32 µM (active).

Regarding `CC(O)CN(CCN(CC(C)O)CC(C)O)CC(C)O` (stereo not given), the outcome was inactive.

For the molecule `CCOCCO`, the outcome was inactive.

Regarding `O=C(NS(=O)(=O)/C=C/c1ccccc1)c1ccc(F)cc1Cl`, the result was inactive.

As for `COc1ccc(/C=C/S(=O)(=O)NC(=O)c2ccc(C)cc2Cl)cc1`, the outcome was inactive.

Turning to `O=C(O)c1cccc(N(Cc2cccnc2)c2ccc(OC(F)F)c(OC(F)F)c2)c1`, the outcome was inactive.

As for `O=C(O)c1cccc(Oc2ccccc2)c1`, the outcome was inactive.

The record behind these values is PubChem BioAssay (EPA / NIEHS).
